Laboratory results published in PubChem BioAssay (NCATS).
Results filed as inconclusive are left out. Calls of active or inactive are those of the source. Calls follow the shape of the dose curve; as a rule, active = well fitted inhibition curve with a large enough effect; inconclusive = small, poorly fitted or top-dose-only effect; inactive = flat fitted curve, though single readings scatter.

Assays:
Test in all cases: qHTS profiling for inhibitors of Plasmodium falciparum proliferation (AID 504749); also: nearly all actives have a fitted effect of over 60% in size
Details in all cases: P. falciparum in erythrocytes, SYBR Green DNA, 72 h; series mostly up to 28.7 µM
[1] = system: AS120
Method in brief: (§1)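 Fluorescence of SYBR Green-bound parasite DNA, read at 485/535 nm, served as the growth measure. Infected erythrocytes were cultured with compound 72 h; artemisinin (0.29 uM) and DMSO wells defined the normalization range.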

[2] = system: ATS189
Method in brief: as §1

[3] = system: CP185
Method in brief: as §1

[4] = system: CP191
Method in brief: as §1

[5] = system: CP192
Method in brief: as §1

[6] = system: CP201
Method in brief: as §1

[7] = system: CP237
Method in brief: as §1

[8] = system: CP238
Method in brief: as §1

[9] = system: CP247
Method in brief: as §1

[10] = system: CP268
Method in brief: as §1

[11] = system: CP286
Method in brief: as §1

[12] = system: CP291
Method in brief: as §1

[13] = system: CP305
Method in brief: as §1

[14] = system: CP335
Method in brief: as §1

[15] = system: DIV30
Method in brief: as §1

[16] = system: Dd2
Method in brief: as §1

[17] = system: HB3
Method in brief: as §1

[18] = system: P94_40
Method in brief: as §1

[19] = system: TAB109
Method in brief: as §1

[20] = system: TAB113
Method in brief: as §1

Measured: Potency
Potency is read from the fitted curve at half-maximal effect.

CC(C)[C@@]1(NC(=O)[C@H]2CC3c4cccc5[nH]cc(c45)C[C@H]3N(C)C2)O[C@@]2(O)C3CCCN3C(=O)[C@@H](Cc3ccccc3)N2C1=O (stereo not given in full)
active: [1] 891 nM | [2] 2.82 µM | [3] 10 µM | [4] 5.01 µM | [5] 7.57 µM | [6] 10.7 µM | [7] 1.26 µM | [8] 3.98 µM | [9] 8.91 µM | [10] 10.7 µM | [11] 3.98 µM | [12] 10.7 µM | [13] 6.75 µM | [14] 3.79 µM | [15] 1.51 µM | [16] 2.82 µM | [17] 2 µM | [18] 2 µM | [19] 4.47 µM | [20] 3.55 µM

CCN1C[C@]2(COC)[C@H](O)C[C@H](OC)[C@]34C1C([C@H](OC)[C@H]23)[C@]1(OC(C)=O)C2[C@@H](OC(=O)c3ccccc3)C(O)(C[C@H]24)[C@@H](OC)[C@@H]1O
inactive: all assays above
